Calls of active or inactive are those of the source. Rule for the calls: active = hit-call score of the fitted dose curve at least 0.9, where 1 is the maximum; inactive = score below 0.9.

Read-out in experiment [1]: Thrombomodulin, THBD (gene 7056)
Briefly: BSK_CASM3C_Thrombomodulin: BioMAP Diversity Plus: CASM3C Assay for Thrombomodulin Biomarker Activity (AID 2283051).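 Note: thrombomodulin protein level measured by ELISA 24 h after dosing.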 Particulars: primary human coronary artery smooth muscle cells; actives raise or lower the signal.

Read-out in experiment [2]: Tissue Factor, F3 (gene 2152)
Briefly: BSK_CASM3C_TissueFactor: BioMAP Diversity Plus: CASM3C Assay for Tissue Factor Biomarker Activity (AID 2283052).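 Note: cell surface tissue factor protein level read by ELISA.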 The note with it: primary human coronary artery smooth muscle cells; actives raise or lower the signal.

Read-out in experiment [3]: Interferon-gamma inducible Protein 10 (IP10), CXCL10 (gene 3627)
Kind of experiment: BSK_hDFCGF_IP10: BioMAP Diversity Plus: hDFCGF Assay for Interferon-gamma inducible Protein 10 (IP10) Biomarker Activity (AID 2283053). The note with it: primary human foreskin fibroblasts; actives raise or lower the signal. In a few lines:
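ELISA read-out of IP-10 (CXCL10) from primary human skin fibroblasts, 24 h after compound addition. Gain or loss of signal versus DMSO baseline, bidirectional curve fitting.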

Read-out in experiment [4]: Urokinase-type plasminogen activator receptor (uPAR), PLAUR (gene 5329)
Briefly: BSK_CASM3C_uPAR: BioMAP Diversity Plus: CASM3C Assay for Urokinase-type plasminogen activator receptor (uPAR) Biomarker Activity (AID 2283054).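 Note: cell-surface uPAR protein level quantified by ELISA.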 Particulars: primary human coronary artery smooth muscle cells; actives raise or lower the signal.

Read-out in experiment [5]: Vascular cell adhesion molecule 1 (VCAM1), VCAM1 (gene 7412)
Kind of experiment: BSK_CASM3C_VCAM1: BioMAP Diversity Plus: CASM3C Assay for Vascular cell adhesion molecule 1 (VCAM1) Biomarker Activity (AID 2283055).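 Note: VCAM-1 protein level quantified by ELISA on the cells.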 Particulars: primary human coronary artery smooth muscle cells; actives raise or lower the signal.

Read-out in experiment [6]: Collagen III, COL3A1 (gene 1281)
Kind of experiment: BSK_hDFCGF_CollagenIII: BioMAP Diversity Plus: hDFCGF Assay for Collagen III Biomarker Activity (AID 2283056). The note with it: primary human foreskin fibroblasts; actives raise or lower the signal. In a few lines: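 Human foreskin primary fibroblasts were exposed to test chemicals for 24 h, after which collagen III was quantified by ELISA. Activity was fitted bidirectionally against DMSO as negative control and baseline.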

Read-out in experiment [7]: Epidermal growth factor receptor (EGFR), EGFR (gene 1956)
Kind of experiment: BSK_hDFCGF_EGFR: BioMAP Diversity Plus: hDFCGF Assay for Epidermal growth factor receptor (EGFR) Biomarker Activity (AID 2283057). Particulars: primary human foreskin fibroblasts; actives raise or lower the signal. The essentials: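 ELISA readout of EGFR on human dermal fibroblasts (primary foreskin cells), 24 h post-dosing; bidirectional curve fit vs DMSO baseline, gain or loss of signal scored.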

Read-out in experiment [8]: Interleukin-8 (IL8), CXCL8 (gene 3576)
Kind of experiment: BSK_hDFCGF_IL8: BioMAP Diversity Plus: hDFCGF Assay for Interleukin-8 (IL8) Biomarker Activity (AID 2283058). The note with it: primary human foreskin fibroblasts; actives raise or lower the signal. The essentials: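 hDFCGF human dermal fibroblasts; 24 h chemical exposure; IL-8 by ELISA; bidirectional curve fit vs DMSO baseline; gain or loss of signal scored.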

The nature of experiment [9]: BSK_hDFCGF_Proliferation: Cell Proliferation Assessment in the BioMAP Diversity Plus: hDFCGF Assay (AID 2283059).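 Note: curves fitted for both rise and fall of signal versus DMSO baseline.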 The note with it: primary human foreskin fibroblasts. The essentials:
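Sub-confluent human foreskin fibroblast cultures receive test chemical […]. Relative cell number is quantified by sulforhodamine B staining (0.1%, after 10% TCA fixation) at 560 nm, with bidirectional fitting referenced to DMSO.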

Read-out in experiment [10]: Macrophage colony-stimulating factor (MCSF), CSF1 (gene 1435)
Kind of experiment: BSK_hDFCGF_MCSF: BioMAP Diversity Plus: hDFCGF Assay for Macrophage colony-stimulating factor (MCSF) Biomarker Activity (AID 2283060). Particulars: primary human foreskin fibroblasts; actives raise or lower the signal. In a few lines: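 Human foreskin primary fibroblasts were treated with test chemical for 24 h, and M-CSF was then measured by ELISA. Data were fitted bidirectionally against DMSO as the negative control and activity baseline.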

Experiment [11] can be described thus: BSK_hDFCGF_SRB: Viability Assessment in the BioMAP Diversity Plus: hDFCGF Assay (AID 2283061).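 Note: cells exposed to compound for 24 h before the read.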 Particulars: primary human foreskin fibroblasts. The essentials:
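Human foreskin primary fibroblasts were treated with compound and assessed 24 h after dosing. Total protein was measured by sulforhodamine B staining (0.1% SRB after 10% TCA fixation, 560 nm read) as a cytotoxicity marker, with bidirectional fitting against DMSO baseline.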

Read-out in experiment [12]: TIMP metallopeptidase inhibitor 1 (TIMP1), TIMP1 (gene 7076)
Kind of experiment: BSK_hDFCGF_TIMP1: BioMAP Diversity Plus: hDFCGF Assay for TIMP metallopeptidase inhibitor 1 (TIMP1) Biomarker Activity (AID 2283062). Particulars: primary human foreskin fibroblasts; actives raise or lower the signal. The essentials: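 Primary human foreskin fibroblasts in the hDFCGF system were dosed with compound for 24 h, then TIMP-1 was measured by ELISA. Activity was fitted bidirectionally relative to DMSO control; parallel SRB staining assessed cytotoxicity.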

Read-out in experiment [13]: Monokine induced gamma interferon (MIG), CXCL9 (gene 4283)
Briefly: BSK_hDFCGF_MIG: BioMAP Diversity Plus: hDFCGF Assay for Monokine induced gamma interferon (MIG) Biomarker Activity (AID 2283063). The note with it: primary human foreskin fibroblasts; actives raise or lower the signal. In a few lines:
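ELISA read-out of MIG from primary human dermal fibroblasts 24 h post-dosing. Gain or loss of signal fitted bidirectionally, DMSO as baseline.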

Read-out in experiment [14]: Vascular cell adhesion molecule 1 (VCAM1), VCAM1 (gene 7412)
Kind of experiment: BSK_hDFCGF_VCAM1: BioMAP Diversity Plus: hDFCGF Assay for Vascular cell adhesion molecule 1 (VCAM1) Biomarker Activity (AID 2283065).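 For AC50: VCAM-1 protein level quantified by ELISA after 24 h chemical exposure.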 The note with it: primary human foreskin fibroblasts; actives raise or lower the signal. In a few lines:
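Primary human foreskin fibroblasts (hDFCGF system) were dosed with chemical and VCAM-1 was measured by ELISA 24 h later. Bidirectional curve fitting used DMSO as negative control and activity baseline.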

Read-out in experiment [15]: Plasminogen activator inhibitor-1 (PAI1), SERPINE1 (gene 5054)
Kind of experiment: BSK_hDFCGF_PAI1: BioMAP Diversity Plus: hDFCGF Assay for Plasminogen activator inhibitor-1 (PAI1) Biomarker Activity (AID 2283066). The note with it: primary human foreskin fibroblasts; actives raise or lower the signal. The essentials:
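ELISA readout of PAI-1 from primary human skin fibroblast cultures, 24 h after compound addition. Gain or loss of signal was fitted bidirectionally against DMSO baseline.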

Read-out in experiment [16]: Intercellular Adhesion Molecule 1 (ICAM1), ICAM1 (gene 3383)
Briefly: BSK_KF3CT_ICAM1: BioMAP Diversity Plus: KF3CT Assay for Intercellular Adhesion Molecule 1 (ICAM1) Biomarker Activity (AID 2283067). Particulars: primary human keratinocytes with fibroblasts; actives raise or lower the signal. The essentials:
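Human keratinocyte plus foreskin fibroblast primary co-culture was exposed to chemical for 24 h. ICAM-1 was then quantified by ELISA, and the data were fit bidirectionally against DMSO as the negative control and baseline.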

Read-out in experiment [17]: Interferon-gamma inducible Protein 10 (IP10), CXCL10 (gene 3627)
Kind of experiment: BSK_KF3CT_IP10: BioMAP Diversity Plus: KF3CT Assay for Interferon-gamma inducible Protein 10 (IP10) Biomarker Activity (AID 2283068). Particulars: primary human keratinocytes with fibroblasts; actives raise or lower the signal. In a few lines:
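ELISA read-out of IP-10 after 24 h chemical dosing of human skin primary co-culture (keratinocytes, foreskin fibroblasts). Gain or loss of signal relative to DMSO, bidirectional curve fit.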

A short description of experiment [18]: BSK_KF3CT_SRB: Viability Assessment in the BioMAP Diversity Plus: KF3CT Assay (AID 2283069). The note with it: primary human keratinocytes with fibroblasts. In a few lines: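 Cytotoxicity was gauged by SRB staining (0.1% SRB, 10% TCA fixation, 560 nm) of parallel cultures at 24 h. The cells were primary human skin keratinocytes co-cultured with fibroblasts, and activity was fitted in both directions against DMSO.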

Read-out in experiment [19]: Interleukin-1 alpha (IL1a), IL1A (gene 3552)
Kind of experiment: BSK_KF3CT_IL1a: BioMAP Diversity Plus: KF3CT Assay for Interleukin-1 alpha (IL1a) Biomarker Activity (AID 2283070). Particulars: primary human keratinocytes with fibroblasts; actives raise or lower the signal. In a few lines: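 IL-1a was detected by ELISA 24 h after chemical treatment of a co-culture of human skin keratinocytes and foreskin fibroblasts. Gain or loss of signal was fitted against the DMSO baseline.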

Read-out in experiment [20]: Matrix Metallopeptidase 1 (MMP1), MMP1 (gene 4312)
Briefly: BSK_hDFCGF_MMP1: BioMAP Diversity Plus: hDFCGF Assay for Matrix Metallopeptidase 1 (MMP1) Biomarker Activity (AID 2283064). Particulars: primary human foreskin fibroblasts; actives raise or lower the signal. The essentials: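 MMP1 levels quantified by ELISA 24 h after dosing human dermal fibroblast cultures, with parallel SRB total-protein staining for overt cytotoxicity. Data fitted in both directions against DMSO baseline.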

In general, AC50 refers to the concentration at which the activity in the assay is half-maximal. In the case of `CC(C1CC1)C(O)(Cn1cncn1)c1ccc(Cl)cc1` (configuration not stated), the result in experiment [1], in [2], in [3], in experiment [4], in experiment [5] and in [6] was inactive. Moreover, the outcome in experiment [7], in experiment [8], in [10], in experiment [11], in [12] and in experiment [13] was inactive. The result in experiment [14], in experiment [15], in experiment [16], in [17], in experiment [18] and in [19] was inactive. In experiment [9], the AC50 is 29.9 µM (active).

`CCCCSP(=O)(SCCCC)SCCCC`: the AC50 in experiment [1] is 20 µM (active); in experiment [3] it was 20 µM (active); in experiment [6], 20 µM (active); in experiment [9] it was 30.6 µM (active); in experiment [10], 14.6 µM (active). Further, the outcome in experiment [2], in [4], in [5], in experiment [7], in [8] and in [11] was inactive. Also, the outcome in experiment [12], in experiment [13], in experiment [14], in experiment [15], in [16] and in [17] was inactive. Also, the result in [18] and in experiment [19] was inactive.

With `N#CSCSC#N`, the AC50 in experiment [1] was 31.3 µM (active); in experiment [3], 1.09 µM (active); in experiment [4], 30.6 µM (active); in experiment [5], 19.3 µM (active); in experiment [6], 2.52 µM (active); in [7] it was 1.68 µM (active). Also, the AC50 in experiment [9] is 0.225 µM (active); in experiment [10], 1.93 µM (active); in experiment [11] it was 0.66 µM (active); in experiment [13], 1.78 µM (active); in experiment [20] it was 3.17 µM (active); in experiment [14], 1.71 µM (active). The AC50 in experiment [15] was 2.32 µM (active); in experiment [16], 5.57 µM (active); in experiment [17], 8.38 µM (active); in [18] it was 4.78 µM (active); in experiment [19], 8.09 µM (active). The result in experiment [2] and in experiment [12] was inactive.

Regarding `C[N+]1(C)CCCCC1`, the result in [1], in experiment [2], in experiment [3], in experiment [4], in experiment [5] and in experiment [6] was inactive. In addition, the outcome in [7], in experiment [8], in experiment [9], in experiment [10], in [11] and in [13] was inactive. In addition, the outcome in experiment [20], in [14], in experiment [15], in [16], in [17] and in [18] was inactive. For the same compound, the outcome in experiment [19] was inactive.

In the case of `CCc1cccc(C)c1N(C(=O)CCl)C(C)COC` (configuration not stated), the outcome in experiment [1], in [2], in [4], in [5], in experiment [6] and in experiment [7] was inactive. Besides, the result in experiment [8], in [10], in experiment [11], in experiment [13], in experiment [20] and in experiment [14] was inactive. Besides, the outcome in experiment [16], in [18] and in [19] was inactive. In addition, the concentration at half-maximal activity (AC50) is 20 µM (active) in experiment [3], 16.1 µM (active) in [9] and 33.2 µM (active) in experiment [17].

In the case of `CN(C)NC(=O)CCC(=O)O`, the result in [1], in [2], in experiment [3], in experiment [4], in [5] and in experiment [6] was inactive. Also, the result in experiment [7], in experiment [9], in experiment [10], in experiment [11], in [12] and in experiment [13] was inactive. Also, the outcome in experiment [14], in experiment [15], in [16], in experiment [17], in experiment [18] and in experiment [19] was inactive.

The values above are taken from PubChem BioAssay (EPA / NIEHS).
